Unmarked numbers belong to inactive results. Active and inactive are the calls of the source. Cut-off read from the data, not from the text of the source, unless noted: active = inhibition above about 28%; inactive = the rest.
How the values were obtained:
[1] = StAR promoter reporter inhibitors, counter-screen for LRH-1 inverse agonist project, cell-based, luminescence, high throughput (AID 651611); conditions: StAR promoter luciferase reporter counterscreen, at 3.6 µM, active compounds read high
[2] = biological target: Nuclear receptor subfamily 5 group A member 2 (Homo sapiens) (UniProt O00482); experiment: LRH-1 (NR5A2) inverse agonists, retest, confirmation, cell-based, luminescence (AID 651613; in the data active = inhibition above about 42%;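 note: HEK293T cells co-transfected with LRH-1 and StAR promoter luciferase reporter; 0% = vehicle wells and 100% = parental cells lacking receptor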); conditions: cell-based LRH-1 luciferase reporter, inverse agonism; at 3.6 µM; active compounds read high
[3] = biological target: Steroidogenic factor 1 (Homo sapiens) (UniProt Q13285); experiment: SF1 (NR5A1) inverse agonists, counter-screen for LRH-1 inverse agonist project, cell-based, luminescence, high throughput (AID 651614; in the data active = inhibition above about 44%;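 note: cells cotransfected with StAR promoter reporter and SF1 expression vector; 0% = vehicle on cells with receptor and 100% = vehicle on cells lacking receptor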); conditions: cell-based SF1 luciferase reporter, at 3.6 µM, active compounds read high
[4] = VP16 transactivation reporter inhibitors, counter-screen for LRH-1 inverse agonist project, cell-based, luminescence, high throughput (AID 651615; in the data active = inhibition above about 33%); conditions: Gal4-VP16 luciferase reporter cells, at 3.6 µM, active compounds read high

Sequence of Nuclear receptor subfamily 5 group A member 2 (Homo sapiens) (O00482 whole entry, looked up): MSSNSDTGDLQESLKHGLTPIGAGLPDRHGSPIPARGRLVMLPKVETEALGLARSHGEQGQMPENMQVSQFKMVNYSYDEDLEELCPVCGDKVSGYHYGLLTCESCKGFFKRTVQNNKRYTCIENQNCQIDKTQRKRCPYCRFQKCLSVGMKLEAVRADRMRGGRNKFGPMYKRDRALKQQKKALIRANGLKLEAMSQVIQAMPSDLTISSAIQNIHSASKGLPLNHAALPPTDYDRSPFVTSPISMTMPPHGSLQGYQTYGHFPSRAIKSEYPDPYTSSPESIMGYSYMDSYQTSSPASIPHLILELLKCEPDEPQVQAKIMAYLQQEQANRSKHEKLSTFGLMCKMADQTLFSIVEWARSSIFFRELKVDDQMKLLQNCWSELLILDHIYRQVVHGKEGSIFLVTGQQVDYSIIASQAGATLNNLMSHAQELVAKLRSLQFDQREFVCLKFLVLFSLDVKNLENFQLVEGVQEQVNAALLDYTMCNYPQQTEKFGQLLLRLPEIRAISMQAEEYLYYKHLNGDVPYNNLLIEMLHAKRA
Sequence of Steroidogenic factor 1 (Homo sapiens) (Q13285 whole entry, looked up, the tested form may be a part): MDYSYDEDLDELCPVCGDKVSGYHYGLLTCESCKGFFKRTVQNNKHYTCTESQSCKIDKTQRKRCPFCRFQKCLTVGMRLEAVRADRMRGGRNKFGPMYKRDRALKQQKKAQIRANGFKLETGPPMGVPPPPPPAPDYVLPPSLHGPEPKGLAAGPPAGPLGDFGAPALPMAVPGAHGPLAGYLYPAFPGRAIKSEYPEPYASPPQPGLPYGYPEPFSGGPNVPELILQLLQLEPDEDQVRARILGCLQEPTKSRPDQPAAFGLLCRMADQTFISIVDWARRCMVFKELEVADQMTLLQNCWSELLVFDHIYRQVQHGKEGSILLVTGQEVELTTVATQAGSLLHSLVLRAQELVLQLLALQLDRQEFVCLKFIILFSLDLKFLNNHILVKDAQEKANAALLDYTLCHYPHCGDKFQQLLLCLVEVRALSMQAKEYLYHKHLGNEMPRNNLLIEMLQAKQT

| Compound | inhibition [1] | inhibition [2] | inhibition [3] | inhibition [4] |
| --- | --- | --- | --- | --- |
| COc1ccc(OC)c(/C=N/N=C2\SCC(=O)N2Cc2ccco2)c1 | 10.7% | 57.4% (active) | 45.7% (active) | 5.2% |
| CN(C)S(=O)(=O)c1cccc(C(=O)OCC(=O)Nc2ccc3c(c2)OCCO3)c1 | 17.9% | 51.5% (active) | 52.3% (active) | 10.7% |
| Cc1cc2ncn(/N=C/c3ccc([N+](=O)[O-])s3)c2cc1C | 12.7% | 60% (active) | 58.6% (active) | -1.24% |
| COc1cccc(-c2nc(NCC3CCCO3)c3ccccc3n2)c1O (stereo not given) | 31.9% (active) | 64.7% (active) | 59.1% (active) | -15.4% |
| Cn1c(SCC(=O)Nc2ccc(N3CCOCC3)cc2)nnc1-c1ccco1 | 0.8% | 56.5% (active) | 49.4% (active) | -17.8% |
| CC(=O)C1=C(c2ccc(Br)cc2)C(=O)c2ccccc2C1=O | 74.3% (active) | 101% (active) | 78.1% (active) | 92% (active) |
| Cc1ccccc1C(=O)O/N=C/c1c(N2CCOCC2)n(C)c2ccccc12 | 76.4% (active) | 84.3% (active) | 91.4% (active) | 58.8% (active) |
| O=C(COc1ccc2c3c(c(=O)oc2c1)CCC3)NCc1ccncc1 | 0.83% | 50% (active) | 41.4% | -2.51% |
| COc1cc2c(cc1OC)CN(C(=O)CN1C(=O)NC3(CCC(C)CC3)C1=O)CC2 (stereo not given) | 11.1% | 46% (active) | 46.4% (active) | 7.61% |
| S=C(NCc1ccccc1)Nc1ccncc1 | 9.38% | 37% | 47.3% (active) | 13.1% |
| Cc1c(C(C)C)c(=O)n(-c2ccc(S(=O)(=O)NC3CCCCC3)cc2)n1C | 23.7% | 60.6% (active) | 62.1% (active) | 47.9% (active) |
| Cc1nn(CC(=O)Nc2ccc3c(c2)OCCO3)c(C)c1[N+](=O)[O-] | 11.2% | 62.3% (active) | 51.6% (active) | 10.4% |
| Cc1ccc(NC(=O)COC(=O)C(NS(=O)(=O)c2ccc(Cl)cc2)C(C)O)c(Br)c1 (stereo not given) | 3.18% | 55.3% (active) | 57.6% (active) | -12.9% |
| O=C(Cc1ccc(Cl)cc1Cl)Nc1ccncc1 | 16.2% | 76.1% (active) | 72.9% (active) | 48.6% (active) |
| CC(C)=NOc1cc(NC(=O)CCl)cc([N+](=O)[O-])c1 | 37.5% (active) | 56.3% (active) | 56.4% (active) | 13% |
| C=CC(=O)Nc1ccc(Br)cc1 | 20.7% | 41% | 51.4% (active) | -1.85% |
| CCc1cc(=O)[nH]c(SCC(=O)Nc2ccc3c(c2)OCCO3)n1 | 4.24% | 40.6% | 45.7% (active) | 0.13% |
| O=C(Nc1c(Cl)ccc2nsnc12)c1ccc([N+](=O)[O-])o1 | 17.1% | 65.1% (active) | 64.9% (active) | -11.9% |
| O=C(Nc1ccccc1)c1oc2ccccc2c1NC(=O)C1CC1 | 3.25% | 52.8% (active) | 50.5% (active) | 1.67% |
| Cc1c(C#N)c(O)n(CCO)c(=O)c1N=Nc1ccccc1 | 13.4% | 44.4% (active) | 41.7% | 6.91% |
| CC(=O)c1ccsc1-c1c(C)cc2oc(=O)cc(-c3ccccc3)c2c1C | 8.02% | 64.7% (active) | 54.4% (active) | -0.37% |
| COc1ccc(OCCNC(=O)c2ccccc2OCC(=O)Nc2ccc(NC(C)=O)cc2)cc1 | 16% | 49.8% (active) | 52.4% (active) | 0% |
| O=C(C(Cl)c1ccccc1)N1CCOCC1 (stereo not given) | 5.9% | 56.5% (active) | 54.5% (active) | -10.2% |
| N#Cc1cc([N+](=O)[O-])ccc1NC(=O)COC(=O)C1CCC(=O)N1 (stereo not given) | 15.6% | 53.7% (active) | 48.9% (active) | -3.83% |
| COC(=O)c1ccc(NC(=O)CSc2nnc(C)n2CC2CCCO2)cc1 (stereo not given) | 3.1% | 50.5% (active) | 40.7% | -3.65% |

— PubChem BioAssay
